The first assay deals with LYPD3. Kind of assay: pooled miR-30 sensor sort-seq; sequence = guide strand. The note with it: shRNA.
Regarding TTCATCCTGGACACAGCCCCGG, the sensor-assay potency score (higher = more potent) was -0.847. The same measure, in the same setting: for TCTTGTTCGGGGAGCATCCGTC the value was -0.769; for TCATCCTGGACACAGCCCCGGA, -1.53. The same measure, in the same setting: for TTGTAGACATGATCGCTGGCGT the value was -0.346; for ACTGTCTTCATCTTGTTCGGGG, 0.213.

Consider TTGAGCTTGGCGTTGCAGCGAT, for which the sensor-assay potency score (higher = more potent) is -0.598. The same measure, in the same setting: for TAGAAGTGGTGACAGATGTGGT the value was -0.342; for TGCACTCTCATTACCTGCCGGG, -0.389. Still for that read-out and setting: under TCATCTGCTTTCTGCACGCAGC stands -1.43.

For a further assay, the target named is LYZL6. The assay is described as above. The note with it: shRNA.
As to TTGATATGTTGAACTTGCTTTC, the sensor-assay potency score (higher = more potent) was -0.485. For TTTGATATGTTGAACTTGCTTT, the sensor-assay potency score (higher = more potent) is 0.0932.

AACAGTGCAACCTCCATTCTAC: the sensor-assay potency score (higher = more potent) is -0.122. Same read-out and setting: under TATGTTGAACTTGCTTTCCACA stands -1.04. As for CAGATCTTGACAGTCTACGTGG, the sensor-assay potency score (higher = more potent) is -1.04.

For TCAGCAGATCTTGACAGTCTAC, the sensor-assay potency score (higher = more potent) was -0.859. Same read-out and setting: for ATCTTTGATATGTTGAACTTGC the value was -0.0692; for TAATCGTTGCACCAGTAGTGGC, -1.43; for TTGCTTTCCACAAAAGCCAGGC, -0.197. On the same count and under the same terms, under TTTAGGGCAAGAAAGCTGCTGA stands -0.16; under TATCTTTGATATGTTGAACTTG, -0.231. As to ATAATCGTTGCACCAGTAGTGG, the sensor-assay potency score (higher = more potent) was -0.825.

The target of the next assay is LZTR1. The description is as above. To be noted: shRNA.
Regarding TTAGGGTAACAGGAGAACTGGA, the sensor-assay potency score (higher = more potent) was -0.956. In the case of TATGATGTCCAGCAGCAGCTGC, the sensor-assay potency score (higher = more potent) was -0.965. Still for that read-out and setting: for TACTCGACACTGTCCGAGCAGC the value was -1.08; for TTTCACATCGAACCGCAGGAGG, -1.16; for TAGGGTAACAGGAGAACTGGAA, 0.345. In the case of AATACAAACATCTTGTCCCGGC, the sensor-assay potency score (higher = more potent) was -0.355. For the sequence TCATTGAGCATGGTCTTCCCAT, the sensor-assay potency score (higher = more potent) is -0.632. As to TTCATCTCCAGGTTCTGCTTGC, the sensor-assay potency score (higher = more potent) amounted to 0.0647. On the same count and under the same terms, for TTGGAGACCTTGGTGAACTGGT the value was 0.248; for TATTTGATCTTGTCGGTGTAGA, 0.13; for TAACAGGAGAACTGGAACCTGT, -1.05.

The next assay concerns the target MACROD1. The description is as above. To be noted: shRNA.
For the sequence TCATTGAGCTGCTTGTCCTTTT, the sensor-assay potency score (higher = more potent) was -0.672. The same measure, in the same setting: for TTCAGCCTGACAAAGTCCTTGC the value was 0.08; for TTCGCCTCCTTCCAGTCGGTGG, -1.48; for AACACGCAGATGATCAGCCGGT, -0.183. Turning to TTGAGCTGCTTGTCCTTTTTAT, the sensor-assay potency score (higher = more potent) is -0.992. Take TTACAGCTCTGCAGGGTCCGGC: the sensor-assay potency score (higher = more potent) is -1.02. Same read-out and setting: for TGCTTGTCCTTTTTATACCTGG the value was -0.621; for TCCAGCTTGGTGATGTCGCTGC, -0.0855.
Note: reference of the scale not given here.
